Compound activity (PubChem BioAssay)
aSyn 5UTR act: Activators via SNCA 5'UTR binding, MLPCN | alpha-synuclein 5'UTR reporter, activators screen | activity score, % (tested at 7.5 µM), hits read low | 300,000 compounds, 7.1% hits | AID 1814, 2009; in the data active = activity score below about -60%
A number is an active result; 0 = inactive. The list is a sample of the results.

SMILES	aSyn 5UTR act
N/C(=N\OC(=O)c1ccccc1Cl)c1cccnc1	-168
c1ccc(Sc2ncnc3c2oc2ccccc23)cc1	-180
CCS(=O)(=O)N1N=C(c2cccs2)CC1c1cc2cc(C)ccc2nc1Cl (stereo not drawn)	-67
C(=N\Nc1nc2ccccc2[nH]1)/c1cccc2cccnc12	0
O=C(Nc1cc(C(F)(F)F)ccc1N1CCOCC1)c1ccc2ccccc2n1	-80
COc1cc(Cl)ccc1OCc1cc(C(=O)N(C)Cc2cccc3cnccc23)no1	-76.7
COc1cc(C)ccc1OCCOc1ccccc1Cl	-208.0
CCC(=O)N1CCC(c2ccc(OC)cc2)=N1	-75.4
CCn1cc(Cl)c(C(=O)Nc2nccs2)n1	-82
Cc1nc2sc(-c3ccccc3)nn2c(=O)c1Br	-78
Cc1ccnc(S(=O)(=O)Cc2ccc([N+](=O)[O-])cc2)n1	-70
COc1cc(CNc2ccc3[nH]c(=O)[nH]c3c2)ccc1OCc1ccccc1	-86
COc1ccc(/C=N/Nc2nc3ccccc3[nH]2)c(OC)c1OC	-109
N#C/C(=C\c1cn(-c2ccccc2)nc1-c1cc2ccccc2o1)c1nc2ccccc2[nH]1	-105.8
COc1cccc(/C=C/C(=O)OCC(=O)N2c3ccccc3NC(=O)C2(C)C)c1	-69.8
CCCCc1nc2cc(C(=O)N3CCCC3)ccc2o1	-90
Oc1ccccc1/C=N/Nc1nccnc1Cl	0
CCN(CC)c1ccc(/C=C/C(=O)C2C(=O)C=C(C)OC2=O)cc1 (stereo not drawn)	-240
COc1ccc(-c2nc(C#N)c(NCCc3ccccc3)o2)cc1	-146
COc1cc(Br)cc(/C=N/NC(=O)Cc2ccc(C(F)(F)F)cc2[N+](=O)[O-])c1O	0
CC(C)(C)c1ccc(C(=O)c2cn[nH]c2-c2ccccc2O)cc1	-134
COc1ccc(-c2nn(-c3ccccc3)cc2/C=N/NC(N)=S)cc1OC	0
O=c1/c(=C/c2ccc([N+](=O)[O-])cc2)sc2n1CCCN=2	-173
CC(=O)Nc1nc2cccc([N+](=O)[O-])c2s1	-68
Cc1c(C(=O)N(C)c2cccc(Cl)c2)cnn1-c1ccccc1	-104
SMILES	aSyn 5UTR act
CNC[C@@H](Cc1ccccc1)NC[C@@H](CC1CCCCC1)NCCCc1ccccc1	0
Oc1ccc(/C=N/Nc2nccnc2Cl)c(O)c1	0
O=C1c2cccc3c(O)ccc(c23)C(=O)N1c1ccc(Cl)cc1	-140.6
CCN(CC)S(=O)(=O)c1ccc(N2CCc3ccccc3C2)nc1	-78.5
COc1ccc(C(=O)Nc2ccc3nc(N4CCN(C)CC4)cc(C)c3c2)c(OC)c1	-78
CC1CCC/C(=N\NC(=S)Nc2ccccc2)C1 (stereo not drawn)	-94
CCOC(=O)Oc1ccc2c(=O)c(Oc3cccc(C)c3)coc2c1	-75
CCN1CCN(C(=O)c2cc3c(-c4ccc(Cl)cc4)nn(C)c3s2)CC1	-68
C/C(=N/NC(=O)c1ccncc1)c1ccc(NC(=O)c2ccc(Cl)cc2Cl)cc1	-184.7
CC1Oc2ccccc2N(CC(=O)NCc2ccccc2)C1=O (stereo not drawn)	-90.6
CCOc1ccc(Nc2nc(-c3sc(N)nc3C)cs2)cc1	-70
O=C(Oc1ccc2ccccc2c1Cl)N1CCCC1	-79
COc1cc(/C=N/NC(=O)c2ccc(O)cc2)ccc1OCC(=O)Nc1cccc([N+](=O)[O-])c1	-82
O=C(COc1ccc(F)cc1)Nc1ccc2c(c1)OCCO2	-144.2
Cc1cccc(-n2ncc3c(N4CCC5(CC4)OCCO5)ncnc32)c1	-82
COCCCNc1nc(N)c([N+](=O)[O-])c(NCc2ccccc2)n1	0
O=C(Nc1cccc(F)c1)c1ccc(CSc2ccccc2)o1	-121.3
O=C1c2ccccc2-c2nc3ccccc3nc21	-181.9
CCOC(=O)c1c(C)oc2c1cc(O)c1ccccc12	-104
O=C(NCCCc1ccccc1)c1ccccc1	-167
COc1ccc(C(=O)CCNc2cccc(Cl)c2)cc1	-113.7
O=C(Nc1ccc2c(c1)OCO2)c1n[nH]c(=O)c2ccccc12	-140
CCCN(CCC)CCCNC(=S)Nc1ccc2nc(N3CCCC3)cc(C)c2c1	-72.3
Clc1ccc(OCCCN2CCCCC2)c(Br)c1	-87.8
O=C(CNC(=O)c1cccs1)N/N=C/c1ccco1	-125
SMILES	aSyn 5UTR act
C/C(=N\NC(=O)C(c1ccccc1)c1ccccc1)c1ccccn1	0
Cc1ccc(C(=O)c2cc([N+](=O)[O-])ccc2N2CCCCC2)c(C)c1	0
O=C(Nc1cccc(Cl)c1)ON=C1c2ccccc2-c2ccccc21	-65.7
O=C(CSc1cccc[n+]1[O-])c1cc(Cl)ccc1Cl	-87
COc1ccc(/C=C2\SC(=O)N(CCC(=O)N(C)C3CCS(=O)(=O)C3)C2=O)cc1 (stereo not drawn)	-84
COc1cc(/C=C/C(=O)c2ccc([N+](=O)[O-])o2)ccc1O	0
CCN(CC)S(=O)(=O)c1cc(C(=O)Nc2ccc(Cl)cn2)ccc1C	-118
COc1cc(/C=N/NC(=O)Nc2cccc3nsnc23)cc(OC)c1OC	-89
COc1ccc(CCNC(=O)c2cc(-c3ccco3)on2)cc1OC	-77
Cc1nnsc1C(=O)NNc1ccc(C(C)C)cc1	-99.4
COc1cccc(NC(=O)COC(=O)c2c(F)cccc2Cl)c1	-148
C/C(CC(C)(C)C1CCCCC1)=N\NC(N)=S	-76.3
CC(/C=N/NC(=O)Cc1cccs1)=C\c1ccccc1	-156
CC1CCc2nc(NC(=O)C3COc4ccccc4O3)sc2C1 (stereo not drawn)	0
CC(C)C(=O)Nc1ccc(NC(=O)c2ccco2)cn1	-86.0
c1ccc(CN2CCC(Nc3nc(-c4ccccc4)nc4ccccc34)CC2)cc1	0
Clc1ccc(N/N=C/c2cccnc2)cc1	-123
O=C(Nc1cnc2ccccc2c1)c1ccco1	-94.9
COc1ccc(C(=O)Nc2nnc(C(F)(F)F)s2)cc1	-144
O=C1C(Cl)=C(NCC2CCCO2)C(=O)N1CCc1ccccc1 (stereo not drawn)	-183
Nc1ccc2oc3ccccc3c2c1	-100.5
CC(=O)c1ccc(Nc2ccc([N+](=O)[O-])c3nonc23)cc1	-104
Cc1cc(C)nc(NC(=S)Nc2ccc(F)cc2F)c1	-62
COc1ccc(C2CC(c3ccc(C)o3)=NN2C(C)=O)cc1 (stereo not drawn)	-128.2
O=C(Nc1c(Cl)ccc2nsnc12)c1ccc([N+](=O)[O-])o1	-203
SMILES	aSyn 5UTR act
O=C(N/N=C/c1cccnc1)c1cccs1	-82
CCc1ccc(NC(=S)NCc2ccccc2)cc1	-90
Cc1cc(N2CCOCC2)n2ncc(-c3ccccc3Cl)c2n1	-160
CCC(CC)C(=O)Nc1ccc(Nc2ccccc2)cc1	-99.6
N=C1C(c2nc(-c3ccc(Cl)cc3)cs2)=C(O)CN1NC(=O)c1ccc(O)cc1	-73
O=C1OC(c2ccccc2)/C(=C(/O)c2ccccc2)C1=O (stereo not drawn)	-64
COc1cc(-c2nnc3n2N=C(c2ccccc2)CS3)cc(OC)c1OC	0
C/C(=N\Nc1cccc2cccnc12)c1ccccc1O	-204
COc1ccc(/C=N/N2CCN(c3ccccc3OC)CC2)cc1Br	-101
